# Source: PubChem (National Center for Advancing Translational Sciences (NCATS))
# Most compounds without a hit are left out; they make up all but 12% or so of the library.
# L3MBTL1 block: qHTS Assay for the Inhibitors of L3MBTL1; 0.66% of 230,000 active; Potency, µM (top dose mostly 57.1 µM), most hits filed as inhibitors; AID 485360, 2010; AlphaScreen L3MBTL1–H3K9me1 peptide binding; note: nearly all actives have a fitted effect of over 60% in size
# Target sequence (Q9Y468 whole entry, looked up): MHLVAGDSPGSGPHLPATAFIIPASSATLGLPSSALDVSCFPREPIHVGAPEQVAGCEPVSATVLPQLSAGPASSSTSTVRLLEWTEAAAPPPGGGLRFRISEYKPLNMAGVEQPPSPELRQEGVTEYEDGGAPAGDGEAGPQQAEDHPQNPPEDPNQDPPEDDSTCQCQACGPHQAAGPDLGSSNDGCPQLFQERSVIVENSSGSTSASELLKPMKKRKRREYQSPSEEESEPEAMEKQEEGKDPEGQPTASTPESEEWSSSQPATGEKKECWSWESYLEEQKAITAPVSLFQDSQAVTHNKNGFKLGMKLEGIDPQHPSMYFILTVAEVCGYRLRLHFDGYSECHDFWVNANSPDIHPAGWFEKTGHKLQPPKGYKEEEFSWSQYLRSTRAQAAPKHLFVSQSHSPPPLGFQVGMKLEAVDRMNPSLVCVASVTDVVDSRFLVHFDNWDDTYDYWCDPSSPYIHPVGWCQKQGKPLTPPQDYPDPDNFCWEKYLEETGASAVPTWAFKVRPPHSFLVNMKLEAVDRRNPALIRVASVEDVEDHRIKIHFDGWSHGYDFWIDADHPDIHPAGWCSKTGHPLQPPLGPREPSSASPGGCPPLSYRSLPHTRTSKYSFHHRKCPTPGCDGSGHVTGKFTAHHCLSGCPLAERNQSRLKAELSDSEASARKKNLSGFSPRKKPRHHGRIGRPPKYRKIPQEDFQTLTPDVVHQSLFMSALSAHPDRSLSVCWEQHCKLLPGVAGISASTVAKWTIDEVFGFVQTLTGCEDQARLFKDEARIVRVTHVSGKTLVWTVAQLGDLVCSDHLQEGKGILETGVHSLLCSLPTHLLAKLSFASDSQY
#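 Displacement of a biotinylated histone H3(1-15) peptide monomethylated at Lys9 (75 nM) from L3MBTL1 (50 nM) was measured by AlphaScreen after a 30 min room-temperature compound incubation; cefsulodin titration served as intraplate control.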
# HP1b chromo inh: HTS for Inhibitors of HP1-beta Chromodomain Interactions with Methylated Histone Tails; Chromobox protein homolog 1 (Homo sapiens), P83916; AlphaScreen HP1-beta / biotin-H3K9me3 peptide binding; Potency, µM (doses to about 114 µM), most hits filed as inhibitors; 0.56% of 390,000 active; AID 540317, 2011; note: nearly all actives have a fitted effect of over 70% in size
#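 HP1-beta protein (50 nM final) preincubated 30 min at room temperature with biotinylated H3(1-18)K9me3 peptide (50 nM) in PBS pH 7.4, 0.01% Tween-20, then compound added for 30 min. AlphaScreen streptavidin donor/nickel chelate acceptor beads (10 ug/mL final), 30 min dark, luminescence read.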
# JMJD2A Tudor: qHTS Assay for Inhibitors of JMJD2A-Tudor Domain | Lysine-specific demethylase 4A (Homo sapiens), O75164 | AlphaScreen JMJD2A-Tudor / H3K4me3 peptide binding | Potency, µM (titrated, usually from 114 µM), usual class: inhibitors | 4.4% of 390,000 active; note: nearly all actives have a fitted effect of over 50% in size
# G9a inh: qHTS Assay for Inhibitors of Histone Lysine Methyltransferase G9a. Histone-lysine N-methyltransferase EHMT2 (Homo sapiens), Q96KQ7. 8.8% of 350,000 active. Potency, µM (doses to about 102 µM), hits mostly inhibitors. G9a H3K9 monomethylation, AlphaScreen, 2 h; note: nearly all actives have a fitted effect of over 75% in size
#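 G9a (20 nM) preincubated 15 min RT with compounds, then 500 nM biotinylated H3K9 peptide and 20 uM SAM added; 2 h RT reaction. Monomethyl-H3K9 product detected by AlphaScreen with anti-H3K9me1 antibody, streptavidin donor and anti-rabbit IgG acceptor beads.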
# Sfp PPTase inh: qHTS Assay for Inhibitors of Bacillus subtilis Sfp phosphopantetheinyl transferase (PPTase). 3.5% of 310,000 active. 4'-phosphopantetheinyl transferase ffp (Bacillus subtilis), Q9F4F7. Biochemical Sfp PPTase activity, qHTS. Potency, µM, actives largely listed as inhibitors;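 note: the enzyme is Sfp with the accession as filed and its product quenches rhodamine fluorescence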
#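 Step 1, compound plus 15 nM Sfp-PPTase, 15 min, room temperature. Step 2, add rhodamine-CoA (5 uM) and BHQ-2-YbbR (12.5 uM). Step 3, read 525/598 nm fluorescence at 0 and 30 min.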
# BAZ2B block: qHTS Assay for Inhibitors of BAZ2B; AlphaScreen BAZ2B-H3K14Ac peptide displacement; Bromodomain adjacent to zinc finger domain protein 2B (Homo sapiens), Q9UIF8; Potency, µM (highest dose often 114 µM), usual class: inhibitors; 4.4% of 360,000 active; AID 504333, 2011; note: nearly all actives have a fitted effect of over 60% in size
#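 Compounds, titrated to a top concentration of 110 uM, were incubated 30 min at room temperature with preformed BAZ2B/acetyl-K14 H3 peptide complex (50 nM each). Proximity signal was measured by AlphaScreen after 20 min with beads.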
# Hits are given with their value; i = inactive; ? = inconclusive; nt = no result shown; ! = not confirmed by another sample; [ ] = remark or other dose. Calls come from the whole dose curve; as a rule, active = well fitted curve in the direction sought with a large enough effect; inconclusive = small, poorly fitted or top-dose-only effect, or another doubt; inactive = no such curve, though single readings can be large; an effect the other way counts as inactive or inconclusive.
SMILES,L3MBTL1 block,HP1b chromo inh,JMJD2A Tudor,G9a inh,Sfp PPTase inh,BAZ2B block
COc1ccc(-c2n[nH]c(=S)n2-c2cc(OC)ccc2OC)cc1,nt,i,10µM,2.8µM,79µM,i
O=C(c1cccc([N+](=O)[O-])c1)N1CCN(S(=O)(=O)/C=C/c2ccccc2)CC1,i,i,i,8.9µM,nt,i
CN(C(=O)CSc1cn(CC(=O)N2CCCCC2)c2ccccc12)c1ccccc1,nt,i,i,i,nt,i
COc1ccc(Nc2nc(NCc3ccco3)nc(N/N=C/c3ccccc3F)n2)cc1,i,?,50µM,i,i,?
CN(C)CCCN(C(=O)c1ccc(S(=O)(=O)N(C)Cc2ccccc2)cc1)c1nc2c(F)cccc2s1,nt,i,?,i,i,?
Cc1ccc(S(=O)(=O)N2CCOCC2)cc1C(=O)NCC1CCCO1 (configuration not stated),nt,i,i,nt,i,i
O=C(CCN1C(=O)C2CC=CCC2C1=O)NC1CCCCC1 (configuration not stated),nt,i,i,nt,i,i
Cc1ccc(NC(=O)CCS(=O)(=O)c2ccc3c(c2)oc(=O)n3C)c(Br)c1,nt,i,i,?,nt,i
O=C(OCC(=O)N1CCN(C(=O)c2ccco2)CC1)c1cncc(Br)c1,i,i,i,?,nt,i
Cc1nnc2c(N3CCN(c4ccccc4F)CC3)nc3ccc(C(=O)c4ccccc4)cc3n12,nt,i,i,i,nt,i
Cc1ccc(C(=O)c2c(N)c(C(=O)Nc3cccc(C(F)(F)F)c3)c3ccccn23)cc1,nt,i,i,i,nt,i
COc1cccc(C=Nc2ccc3c(c2)CCC3)c1O,nt,i,?,i,i,?
Cc1ncsc1CCC(=O)N1CCCC(C(=O)c2ccc3c(c2)OCO3)C1 (configuration not stated),i,i,i,i,i,i
COc1ccc(NC(=S)Nc2cccc(Cl)c2)cc1OC,i,i,i,50µM,?,i
CCc1noc(C)c1C(=O)NC1CCCc2c1cnn2-c1ccc(C(C)(C)C)cc1 (configuration not stated),nt,i,i,i,i,i
COc1cc(C(O)C(=O)O)ccc1O (configuration not stated),i,i,i,11.2µM!,i,i
CCN(Cc1ccccc1)C(=O)CCc1c(C)nc2c(c(C)nn2-c2ccc(C)c(C)c2)c1C,nt,i,i,i,nt,i
CCOC(=O)/C=C1\CC(C(=O)OCC)Oc2c(OC)cccc21 (configuration not stated),i,i,?,32µM,i,nt
COc1ccc(NC(=O)CC2Nc3cccc4cccc(c34)NC2=O)cc1 (configuration not stated),i,i,?,25µM!,i,?
CCCCNC(=S)NCc1ccc2[nH]c3c(c2c1)CCCC3,nt,?,40µM,?,i,nt
O=S(=O)(Nc1nc2ccccc2nc1NCc1ccco1)c1cccs1,i,i,i,50µM,i,i
Cc1cc(/N=C/C=C2\N(C)c3ccccc3C2(C)C)n(CCC#N)n1,i,i,?,50µM,i,?
C/C=C\C=C/C(=O)Nc1cccc(C2=NOC3(C2)C[C@@H](C(N)=O)N(C(=O)C2(C)CC2)C3)c1 (some centres not stated),nt,i,?,?,20µM,i
CCOc1ccc(C2C=C(c3ccccc3)Nc3nnnn32)cc1 (configuration not stated),i,i,i,50.1µM,i,i
CCC(C)(C)C1CCc2[nH]nc(C(=O)NCc3ccc(Cl)cc3)c2C1 (configuration not stated),i,i,i,i[2.33 µM],nt,i
SMILES,L3MBTL1 block,HP1b chromo inh,JMJD2A Tudor,G9a inh,Sfp PPTase inh,BAZ2B block
O=C(C[n+]1ccc(C(=O)N/N=C/c2ccc(O)cc2)cc1)c1ccccc1,nt,i,i,14µM,?,?
Nc1[nH]n(-c2ccccc2)c(=O)c1N=Nc1ccc2c(c1)OCCO2,?,44.7µM,20µM,10µM,i,10µM
Cc1cc2c(cc1C)N(C(=O)CCl)CCN2C(=O)CCl,nt,i,40µM,nt,nt,nt
CCOC(=O)N1CCC(NC(=O)C2CCCN(C(=O)N3CCOc4ccccc43)C2)CC1 (configuration not stated),nt,i,i,i,i,i
CC(C)(C)c1ccc(-c2n[nH]c(=S)n2Cc2ccccc2)cc1,nt,i,i,i,i,i
Cn1cccc1/C=C1\CCC/C(=C\c2cccn2C)C1=O,nt,22µM,56µM,?,i,22µM
COc1cccc(-c2c(C(=O)N/N=C/c3ccco3)nnn2-c2nonc2N)c1,nt,i,i,i,i,i
CC(=O)N1CC=CC1(C)C(=O)O (configuration not stated),i,i,i,50.1µM,i,i
O=C(NNc1ccc([N+](=O)[O-])cc1)c1ccccc1Cl,i,i,i,?,i,i
O=c1[nH]nc(N/N=C/c2ccc(Cl)cc2Cl)c(=O)[nH]1,i,i,i[11.4 µM],?,56µM,i
COc1ccc(OC)c(-n2c(-c3ccc(C)cc3)n[nH]c2=S)c1,i,i,?,?,i,i
CC(C)c1nnc(NC(=O)CCS(=O)(=O)Cc2ccccc2)s1,nt,i,i,28µM,?,i
Cc1cccc(C(=O)NCCC(=O)Nc2nc(C)c(Cc3ccc4c(c3)OCO4)s2)c1,i,i,i,i,i,i
CC(=O)N1CCN(S(=O)(=O)c2ccc(F)c(Cl)c2)CC1,i,i,i,i,i,nt
Brc1ccc(OCCN2CCOCC2)cc1,nt,?,0.891µM,28.2µM,i,?
COc1ccccc1CNC(=O)c1ccc(-c2nc(CS(=O)(=O)c3ccc(C)cc3)c(C)o2)cc1,nt,i,i,i,nt,i
Cc1ccc(S(=O)(=O)CC(=O)Nc2nc3c(C)cccc3s2)cc1,nt,i,i,i,nt,i
CC1CCCN(CCCCOc2cccc(Br)c2)C1 (configuration not stated),i,i,50µM,?,i,50µM
CN(C)c1ccc(N=Nc2ccc(S(N)(=O)=O)cc2)cc1,nt,i,i,?,i,?
Cc1c(CN2CCCCC2)c(O)n(CCCO)c(=O)c1C#N,i,i,i,45µM,i,i
Oc1ccc(/C=N/NC(=S)NCCN2CCOCC2)c(O)c1,22µM,i,56µM,?,i,10µM
CC(=O)Nc1ccc(NC(=O)CSc2n[nH]c(-c3cccs3)n2)cc1,i,i,?,i,nt,i
CCOc1ccc(Br)cc1CNCCSc1nnnn1-c1ccccc1,nt,i,i,i,nt,i
CCc1ccccc1N1C(=O)CC(N2CCc3ccccc32)C1=O (configuration not stated),i,i,i,?,i,i
COc1ccc(S(=O)(=O)NCCS(=O)(=O)N2CCN(c3ccccc3)CC2)cc1,i,i,i,i,nt,i
CCOc1c(OC(C)=O)ccc(/C=C/c2ccc3cccc(OC(C)=O)c3n2)c1[N+](=O)[O-],i,i,?,i[0.0925 µM],i,?
